Experimental findings from PubChem BioAssay AID1259313 (Sanford-Burnham Center for Chemical Genomics, 2017) are described below.

Out of some 340,000 compounds screened, about 8,500 (2.5%) were called active. Shown is part of a subset that was picked to be rich in actives. Values without a mark were called inactive.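 The calls were made as follows: active = melting temperature shift of at least 10% of the positive control shift, at one fixed dose; inactive = the rest.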

This assay deals with Glutamate receptor ionotropic, NMDA 3A (GRIN3A) ligand-binding domain. Nature of the assay: NR3A LBD thermal stabilization by compounds – biophysical, differential scanning fluorimetry, uHTS, primary screen (AID 1259313). Conditions: at 25 µM, stronger effect = higher value, 0% = protein alone, 100% = glycine-bound protein. On the technique in general: In DSF a fluorescence change marks the thermal transition of the protein.
As to `O=C(CCC(=O)c1cccs1)Nc1nc2ccccc2s1`, the Tm shift relative to glycine control was -1.65%.
With `Cc1ccc(NC(=O)CSCC(=O)Nc2sccc2C#N)cc1` the figure was -2.55%; with `COC(=O)Nc1ncc(CN2C(=O)c3ccccc3C2=O)s1`, 13.7% (active).
The figure for `COc1ccc(CCNS(=O)(=O)c2cc3c(cc2C)NC(=O)CO3)cc1OC` is 2.97%.
As for `CCCc1nc(SCC(=O)Nc2ccc(S(=O)(=O)N(C)C)cc2)c2ccccc2n1`, the Tm shift relative to glycine control is 17.5% (active).
Turning to `CCOC(=O)N1CCN(S(=O)(=O)c2ccc(C(=O)Nc3ccc(F)cc3F)cc2)CC1`, the Tm shift relative to glycine control was -2.71%.
With `Nc1c(-c2ccc(F)cc2)cnn1C1CCS(=O)(=O)C1` (stereo unspecified) the figure was -1.17%; with `CCOc1cc2[nH]c(=S)n(CCN3CCCCC3C)c(=O)c2cc1OCC` (stereo unspecified), 0.59%; with `Cc1nc2cc(NC(=O)Nc3cccc(F)c3)ccc2n1C`, -0.72%.
For the compound `COC(=O)CNS(=O)(=O)c1ccc(Cc2ccc(S(=O)(=O)NCC(=O)OC)cc2)cc1`, the Tm shift relative to glycine control was 1.25%.
For `Cc1cc(NS(=O)(=O)c2ccc(NC(=O)C(C)Oc3cccc(C)c3C)cc2)nc(C)n1` (stereo unspecified), the Tm shift relative to glycine control was 3.5%.
On to `Cc1c(C(=O)NNC(=O)c2ccncc2)oc2ccccc12`, for which the Tm shift relative to glycine control is 2.4%.
Regarding `COC(=O)c1ccc(NC(=O)c2cc(Cl)ccc2OC)cc1`, the Tm shift relative to glycine control is -3.8%.
For the compound `COc1ccc(/C=N/Nc2cc(N3CCOCC3)nc(C)n2)c(OC)c1`, the Tm shift relative to glycine control is -3.16%.
Turning to `COc1cc(C(=O)CCc2ccc3c(c2)OCO3)cc(OC)c1OC`, the Tm shift relative to glycine control is 0.46%.
Regarding `CCC1(c2ccccc2)NC(=O)N(CC(=O)Nc2ccccc2C(=O)NC2CCCC2)C1=O` (stereo unspecified), the Tm shift relative to glycine control was 0.96%.
The figure for `COc1ccc(CCNC2=C(Cl)C(=O)N(Cc3ccccc3)C2=O)cc1OC` is 2.81%; for `O=C1OCCN1C(=O)[C@H]1[C@H](c2ccc(Cl)cc2)C(c2cccc(Cl)c2)=NN1c1ccc(Br)cc1` it is 18.1% (active); for `NC(=O)C[n+]1cccc(C(N)=O)c1` it is -0.09%.
Turning to `CCCCSc1nc2c(c(=O)n1CC)SC(C)C2` (stereo unspecified), the Tm shift relative to glycine control is -2.48%.
Regarding `Cc1cc(Cl)ccc1OCCCC(=O)NCc1ccccn1`, the Tm shift relative to glycine control is -3.24%.
`Cc1ccccc1NC(=O)C(C)c1ccc(-c2ccccc2)c(F)c1` (stereo unspecified): the Tm shift relative to glycine control is -4.35%.
For `Cc1cc(C)c(C#N)c(SCS(=O)c2ccc(C(C)(C)C)cc2)n1` (stereo unspecified), the Tm shift relative to glycine control was 1.37%.
In the case of `CC1(c2ccccc2)NC(=O)N(CC(=O)Nc2cc(Cl)ccc2N2CCOCC2)C1=O` (stereo unspecified), the Tm shift relative to glycine control is 0.96%.
As for `COc1cccc(CNS(=O)(=O)c2csc(C(N)=O)c2)c1`, the Tm shift relative to glycine control was 2.62%.
With `O=C(Nc1nccs1)C1CCCN1S(=O)(=O)c1cccc2cccnc12` (stereo unspecified) the figure was 0.08%.
With `C=C1c2cccc(OC)c2O[C@H](C(=O)OCC)[C@@H]1CCCCCC` the figure was 19.5% (active); with `O=C(CO/N=C/c1ccc(OC(F)F)cc1)NCc1ccc(F)cc1`, -0.25%.
Regarding `Cc1nc2ccc(NC(=O)C3CCCCC3)cc2s1`, the Tm shift relative to glycine control is -3.66%.
With `O=C(COC(=O)c1ccc2ncsc2c1)Nc1ccc(Cl)cc1` the figure was -0.85%; with `CC(=O)NCC(O)c1ccc([N+](=O)[O-])cc1` (stereo unspecified), 12.1% (active).
With `CCOc1ccc(Nc2nc(Cc3nnc(SCC(=O)c4ccc(C)cc4)o3)cs2)cc1` the figure was -12.6%; with `Cc1ccc(-n2nc3c(=O)n(C(C)C(=O)NCc4ccc5c(c4)OCO5)nc(C)c3c2C)cc1` (stereo unspecified), 0%.
With `CCOC(=O)/C(C#N)=C\c1c(C)cc(C)c(COC(C)=O)c1C`, the Tm shift relative to glycine control was -1.41%.
Take `Cc1c(CC(=O)N2CCN(C(=O)C3COc4ccccc4O3)CC2)c(=O)oc2c(O)c(O)ccc12` (stereo unspecified): the Tm shift relative to glycine control is 1.85%.
Turning to `CCN(CC(=O)NC(C)C)C(=O)c1cc(S(=O)(=O)N2CCCCC2)ccc1N1CCCCC1`, the Tm shift relative to glycine control was -0.99%.
With `NS(=O)(=O)c1ccc(NC(=O)COC(=O)c2c3c(nc4ccccc24)/C(=C\c2ccc4c(c2)OCO4)CCC3)cc1` the figure was 38% (active).
The figure for `O=C(NCCc1ccccc1Cl)C1CCC(=O)N(CCCc2ccccc2)C1` (stereo unspecified) is 3.05%.
`CC(=O)Nc1ccc(S(=O)(=O)NC2(C(F)(F)F)C(=O)NC(C)=C2C#N)cc1` (stereo unspecified): the Tm shift relative to glycine control is -1.26%.
Consider `Cc1ccc(S(=O)(=O)N(C)CC(=O)NCCc2c[nH]c3ccccc23)cc1`, for which the Tm shift relative to glycine control was 1.04%.
The figure for `COc1cc(/C=C/C(=O)OCC(=O)Nc2cccc(Oc3ccccc3)c2)ccc1O` is 16.3% (active); for `CC1CCCC(NC(=O)c2cc(S(=O)(=O)N3CCCCC3)ccc2Cl)C1C` (stereo unspecified) it is -1.61%; for `COc1cc(OC)cc(C(=O)N[C@H](C(=O)Nc2nc3ccccc3[nH]2)C(C)C)c1` it is -1.04%.
With `O=C(Nc1nnc(SCc2ccc(Cl)cc2Cl)s1)C1COc2ccccc2O1` (stereo unspecified) the figure was 15.3% (active).
The figure for `COC(=O)c1cc(Oc2ccc(S(=O)(=O)N3CCOCC3)cc2[N+](=O)[O-])cc(C(=O)OC)c1` is 0.08%; for `CCC1CCCCN1C(=S)Nc1ccc(S(=O)(=O)Nc2ncccn2)cc1` (stereo unspecified) it is -1.92%.
